# Assay outcomes from PubChem.
# Compounds with a hit are over-represented: about 3.7% of the library has one in this group of screens.
# A549 tox-1 = Nrf2 qHTS screen for inhibitors: counterscreen for cytotoxicity | A549 ARE-Fluc cells, CellTiter-Fluor viability, 18-24 h | Potency, µM (top dose mostly 46 µM), for the others: top-dose activity change, negative = cytotoxicity, most hits filed as inhibitors | hit rate 0.16% among 390,000 | AID 504648, 2011; further: potency means the concentration at half of the fitted maximal effect; on the % scale 0 is the no-effect control and ±100 the full control effect
#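 A549 ARE_Fluc cells in 5% FBS OPTI-MEM were exposed to compounds in concentration-response for 18-24 h at 37 deg C. Viability was read by CellTiter-Fluor fluorescence (Ex 405/Em 525) after 30 min, before the luciferase read.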
# Nrf2 block = Nrf2 qHTS screen for inhibitors; A549 ARE-Fluc reporter, luciferase luminescence, 18-24 h; Potency, µM (titrated, usually from 46 µM), for inactives: at the highest dose activity change, negative = inhibition, usual class: inhibitors; hit rate 2.1% among 360,000; further: potency means the concentration at half of the fitted maximal effect; on the % scale 0 is the no-effect control and ±100 the full control effect; nearly all actives have a fitted effect of over 60% in size
#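 Cells were seeded and rested 2 h, then exposed to compounds for 18-24 h. CellTiter-Fluor was read first as a viability measure. BugLite was added 15 min before the final luminescent read of ARE-luciferase activity in A549 cells.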
# TCR activator = Activators of T cell receptors: qHTS campaign. Potency, µM (titrated, usually from 9.22 µM), for the others: at the top dose activation of IL-2 secretion, usual class: activators. primary human leukocytes, anti-CD3, IL-2 HTRF, 48 h. 330,000 tested, under 10 active. AID 504894, 2011; further: % of control where 0% means no effect
#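 Primary human leukocytes receive a-CD3 beads and test compound and are incubated 48 hr. Secreted IL-2 is then assayed by HTRF, measuring 665nm acceptor emission after 320nm excitation of the europium donor.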
# ClpP mod = qHTS Assay for Activators of ClpP; ATP-dependent Clp protease proteolytic subunit (Bacillus subtilis (strain 168)), P80244; AID 651965, 2013; purified B. subtilis ClpP, FRET peptide cleavage, 20 min; hit rate 1.9% among 340,000; Potency, µM (series often up to 57.5 µM), inactives show at the top dose activity change, negative = active; active means well fitted falling curve with a large enough effect; inconclusive means small, poorly fitted or top-dose-only effect; inactive means no such curve, though single readings can be large or run the other way; further: potency means the concentration at half of the fitted maximal effect; the source files actives as falling curves though it sought activators and does not explain the sign; nearly all actives have a fitted effect of over 65% in size
#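 ClpP 10 microg/mL final, pH 8 Tris/KCl buffer with BSA, glycerol, Tween-20; compound pinned in; FRET-FV substrate; RT 20 min; Ex320/Em430; ΔFRET vs ADEP 5.8 microM, DMSO, no enzyme.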
# Nrf2 activator = qHTS of Nrf2 Activators. AREc32 ARE-luciferase reporter (MCF7-derived line), luminescence, 24 h. AID 624171, 2012. hit rate 0.31% among 410,000. Potency, µM (highest dose often 46.1 µM), inactives show top-dose activation, hits mostly activators; further: potency means the concentration at half of the fitted maximal effect; % of control where 0% means no effect; nearly all actives have a fitted effect of over 65% in size
#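 Steps: seed AREc32_Fluc cells (1000/well, 5% FBS OPTI-MEM); incubate overnight at 37 deg C; add 23 nL compound; incubate 24 hr; add Steady-Glo; hold 30 min RT; read luminescence.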
# miR-21 reporter = qHTS Assay for Modulators of miRNAs and/orActivators of miR-21; AID 2288, 2010; HeLa miR-21 FLuc reporter, luciferase, 48 h; Potency, µM (top dose mostly 38.3 µM), for the others: at the top dose activity change, positive = activation, usual class: activators; 340,000 tested, under 10 active;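 further: % of control where 0% means no effect; miR-21 action dims this reporter so a rising signal means less miR-21 action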
#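 HeLa cells stably expressing CMV-driven firefly luciferase with a downstream miR-21 binding sequence, endogenously expressing miR-21, were treated with titrations (up to about 40uM final) for 48 hours at 37 degree Celsius. Luciferase luminescence was read after lysis.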
# FLuc counter 3 = Nrf2 qHTS screen for inhibitors: Purified Fluc Biochemical Counterscreen for Hit Validation. shares compounds with Nrf2 block. purified firefly luciferase, luminescence inhibition. Potency, µM (top dose mostly 57.5 µM), inactives show at the highest dose activity change, negative = inhibition, usual class: inhibitors. hit rate 4% among 1,400. AID 720522, 2013; further: potency means the concentration at half of the fitted maximal effect; on the % scale 0 is the no-effect control and ±100 the full control effect; nearly all actives have a fitted effect of over 65% in size
# A549 tox-2 = Nrf2 qHTS screen for inhibitors: A549 ARE-Fluc Cytotoxicity Counterscreen for Hit Validation | shares compounds with Nrf2 block | A549 ARE-Fluc cells, cytotoxicity counterscreen | Potency, µM (doses to about 46.1 µM), inactives show at the highest dose activity change, negative = cytotoxicity, usual class: inhibitors | hit rate 2% among 1,400 | AID 720523, 2013;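 further: potency means the concentration at half of the fitted maximal effect; cells exposed to compounds for 18 to 24 hours; on the % scale 0 is the no-effect control and ±100 the full control effect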
# ARE-Fluc inh = Nrf2 qHTS screen for inhibitors: Nrf2 A549 ARE-Fluc Confirmation Assay for Hit Validation; shares compounds with Nrf2 block; A549 ARE-firefly luciferase reporter, luminescence; Potency, µM (top dose mostly 46.1 µM), for the others: top-dose activity change, negative = inhibition, usual class: inhibitors; hit rate 74% among 1,400; AID 720524, 2013; further: potency means the concentration at half of the fitted maximal effect; on the % scale 0 is the no-effect control and ±100 the full control effect; nearly all actives have a fitted effect of over 65% in size
# * marks the source's active call; other numbers are inactive results; u = inconclusive; x = not tested or not shown; [ ] = dose if it differs, or a comment. Unless noted, the call rests on the fitted dose curve; in most records, active means well fitted curve in the direction sought with a large enough effect; inconclusive means small, poorly fitted or top-dose-only effect, or another doubt; inactive means no such curve, though single readings can be large; an effect the other way counts as inactive or inconclusive.
SMILES,A549 tox-1,Nrf2 block,TCR activator,ClpP mod,Nrf2 activator,miR-21 reporter,FLuc counter 3,A549 tox-2,ARE-Fluc inh
Cc1ccc(CNC(=O)c2cc(Sc3ccc(F)cc3F)nc3ccccc23)cc1,5%,x,x,u,0%,-2%,x,x,x
COc1ccccc1/C=C/C(=O)N1CCc2cc(OC)c(OC)cc2C1C (centres undefined),-11%,u,-9%,x,0%[9.22 µM],2%,2%,-6%,7.3µM*
CCCCn1c(=NC(=O)c2cccnc2)c(C(=O)OCC)cc2c(=O)n3ccccc3nc21,5%,-10%,1%,u,-1%,-5%,x,x,x
COc1ccc(CNC(=O)c2cc3c(C)nc4ccccc4c3o2)c(OC)c1,-22%,5.2µM*,-8%,2%,0%,15%,-2%,-5%,x
CCOc1cc(/C=N\NC(=O)c2ccc(NC(=O)C(C)(C)C)cc2)ccc1OC(=O)c1cccc(C)c1,-3%,5.2µM*,1%,-15%,-1%,10%,0%,-3%,15µM*
CN1/C(=C/c2cccc[n+]2C)Sc2ccccc21,12µM*,0.82µM*,-9%,1%,-1%,u,-1%,u,2.1µM*
CC1=CC(=O)N(c2ccc(C)cc2)C1c1ccc(Cl)cc1 (centres undefined),16%,7%,0%[46.1 µM],-1%,0%,-5%,x,x,x
Cc1c(/C=N/NC(=O)c2cccnc2)c2ccccc2n1Cc1ccccc1,u,6.5µM*,4%,x,3%,3%,u,-8%,9.2µM*
O=C(c1ccccc1)N(Cc1nc2ccccc2c(=O)[nH]1)C1CCCC1,-17%,-8%,0%,x,0%,1%,x,x,x
Fc1cccc(-c2cc3nc(-c4ccccc4)cc(N4CCC5(CC4)OCCO5)n3n2)c1,7%,x,-2%[46.1 µM],u,1%,0%,x,x,x
O=C(c1cc(COc2ccc3ncccc3c2)on1)N1CCCCCC1,-19%,3.7µM*,-11%,-4%,2%,-2%,u,0%,6.5µM*
O=C(c1cnc(N2CCN(c3ccccn3)CC2)c2ccccc12)N1CCN(c2cccc(Cl)c2)CC1,-30%,5.8µM*,-6%,x,0%,-3%,4%,-22%,8.2µM*
CC(C)(C)NC(=O)c1ccc2nc(CCc3ccccc3)oc2c1,10%,x,x,-2%,4%,-45%,x,x,x
COc1ccc(-c2ocnc2C(=O)NCc2nn(-c3ccccc3)nc2C)cc1,4%,2.9µM*,1%,4%,0%,16%,-2%,-6%,5.8µM*
O=C(Nc1nc(-c2cccs2)cs1)c1ccc(S(=O)(=O)N2CCCC2)cc1,u,9.2µM*,1%,-16%,24%,u,-19%,-19%,u
O=C(CN1CCC(n2nnc3ccccc32)CC1)Nc1ccc2c(c1)CCC2,-9%,4%,1%,1%,4%,-14%,x,x,x
Cc1ccc(COc2ccc(/C=N/O)cc2)cc1,3%,u,-3%[46.1 µM],1%,0%,-47%,x,x,x
CC(C)c1ccccc1-n1c(SCC(=O)N2CCc3ccccc3C2)nc2ccccc2c1=O,-16%,8.2µM*,1%[46.1 µM],-5%,0%,u,1%,u,16µM*
CC(=NNc1nc2ccccc2o1)c1ncccn1,-20%,3.3µM*,2%,0%,u,x,19µM*,u,x
COc1ccccc1C(=O)NC(=S)Nc1ccc(Cc2ccncc2)cc1,-14%,5.8µM*,-8%,-1%,7%,7%,-1%,0%,21µM*
O=C(Nc1nc(-c2ccccn2)cs1)c1cc(Cl)ccc1[N+](=O)[O-],u,4.1µM*,6%,x,u,10%,15µM*,-27%,1.8µM*
CC(=O)Nc1ccc(NC(=O)C(C)OC(=O)c2cccs2)cc1 (centres undefined),9%,16%,-1%,0%,0%,x,x,x,x
O=C(CSc1nc2ccc([N+](=O)[O-])cc2s1)NCC1CCCO1 (centres undefined),-10%,u,-4%,x,5%,9%,x,x,x
Cc1ccc(N2CCN(S(=O)(=O)N3CCCCC3)CC2)c(C)c1,-15%,6.5µM*,3%,x,0%,-3%,3%,9%,9%
COc1cc(F)c(S(=O)(=O)N2CCN(S(=O)(=O)c3cccs3)CC2)c(F)c1,1%,9%,x,x,x,x,x,x,x
SMILES,A549 tox-1,Nrf2 block,TCR activator,ClpP mod,Nrf2 activator,miR-21 reporter,FLuc counter 3,A549 tox-2,ARE-Fluc inh
COc1ccc(OC)c(NC(=O)CSc2nnc(NC(=O)c3ccco3)s2)c1,6%,11%,-3%,-3%,-1%,1%,x,x,x
O=C(NC1CCCC1)c1cc(COc2ccc3ncccc3c2)on1,-9%,6.5µM*,3%,-9%,0%,22%,-17%,4%,3.7µM*
Cc1ccc(OCc2cc(C(=O)NC3CCCCC3)no2)cn1,0%,0%,0%,-3%,-1%,15%,x,x,x
COc1cccc(C2c3c(ncn(-c4ccccc4SC)c3=N)Oc3ccc4ccccc4c32)c1 (centres undefined),-5%,4%,x,x,x,x,x,x,x
COc1ccccc1CNC(=O)c1ccc2c(c1)nc(C)n2-c1cccc(C)c1,23%,x,x,-8%,0%,8%,x,x,x
CCCOc1ccccc1C1Oc2nc(SC)nnc2-c2ccccc2N1C(C)=O (centres undefined),0%,-21%,x,0%,-1%,-1%,x,x,x
COC(=O)C1=CN(Cc2ccc(OC)c(OC)c2)C=C(C(=O)OC)C1c1cccc(OC)c1OC,11%,-4%,-4%,-2%,0%,-26%,x,x,x
COc1ccccc1-n1c(-c2ccccc2)c[n+]2c1CCc1ccccc1-2,u,3.7µM*,0%,-1%,-1%,u,2%,-11%,8.2µM*
